# Results from paper PMC4336329 (PLoS ONE, 2015).
# The whole screen tested about 310,000 compounds, of which about 14,000 (4.5%) showed an effect of 50% or more. The effect is printed as a negative number. Many of the other results were omitted from the sample, so strong results are more common in it than they were.
# Molecular target: human ether-à-go-go-related gene (hERG) potassium channel (human, UniProt Q12809)
# Assay: primary screen, population patch clamp on CHO cells stably expressing hERG; higher = less effect of the substance
# 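Note: peak tail current of the secondary pulse compared with the same well before compound.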
# Chain of human ether-à-go-go-related gene (hERG) potassium channel (Q12809 whole entry, looked up): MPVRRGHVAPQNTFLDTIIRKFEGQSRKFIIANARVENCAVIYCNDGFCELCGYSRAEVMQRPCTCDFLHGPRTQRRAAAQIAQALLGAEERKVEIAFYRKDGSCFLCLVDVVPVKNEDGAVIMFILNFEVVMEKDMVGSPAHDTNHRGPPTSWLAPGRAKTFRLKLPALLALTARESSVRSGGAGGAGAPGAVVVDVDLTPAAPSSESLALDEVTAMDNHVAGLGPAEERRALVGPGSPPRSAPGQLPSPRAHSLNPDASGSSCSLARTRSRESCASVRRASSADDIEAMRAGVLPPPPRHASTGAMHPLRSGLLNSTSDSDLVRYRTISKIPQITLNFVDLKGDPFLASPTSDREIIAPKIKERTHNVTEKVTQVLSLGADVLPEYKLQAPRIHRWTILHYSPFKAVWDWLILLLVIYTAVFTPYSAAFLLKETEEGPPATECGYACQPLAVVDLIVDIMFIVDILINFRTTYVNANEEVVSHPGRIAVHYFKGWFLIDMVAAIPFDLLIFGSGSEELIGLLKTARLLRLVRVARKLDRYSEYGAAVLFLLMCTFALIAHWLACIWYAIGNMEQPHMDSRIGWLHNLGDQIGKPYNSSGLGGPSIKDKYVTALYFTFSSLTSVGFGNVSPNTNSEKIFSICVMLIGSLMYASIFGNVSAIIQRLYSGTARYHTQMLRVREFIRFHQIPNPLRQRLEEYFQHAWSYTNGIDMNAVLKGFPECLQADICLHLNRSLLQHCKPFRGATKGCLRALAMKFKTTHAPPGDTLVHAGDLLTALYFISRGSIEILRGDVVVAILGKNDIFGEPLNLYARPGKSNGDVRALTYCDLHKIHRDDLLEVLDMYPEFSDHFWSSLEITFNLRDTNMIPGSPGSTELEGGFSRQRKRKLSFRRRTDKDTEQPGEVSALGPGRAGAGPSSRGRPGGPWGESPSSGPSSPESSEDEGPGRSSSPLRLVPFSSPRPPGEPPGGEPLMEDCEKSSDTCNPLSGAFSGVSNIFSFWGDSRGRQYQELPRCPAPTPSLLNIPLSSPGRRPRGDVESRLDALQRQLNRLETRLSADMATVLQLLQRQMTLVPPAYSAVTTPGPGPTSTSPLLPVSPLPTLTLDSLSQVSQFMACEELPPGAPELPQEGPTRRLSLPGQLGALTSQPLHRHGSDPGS
row,Structure (SMILES),"hERG current change (%, negative = inhibition) at 10uM [%]"
1,CC(=O)c1ccc(N(C(=O)CNC(=O)c2ccco2)C(C(=O)NC2CCCC2)c2ccncc2)cc1 (stereo not shown),20.3
2,O=C(Cc1ccsc1)NCc1ccccc1F,17.1
3,Cc1cccc(NC(=O)CCc2nc3sc4c(c3c(=O)[nH]2)CCCC4)c1,10.8
4,O=c1cc(Nc2ccc3c(c2)OCCO3)[nH]c(=O)n1-c1ccc(Br)cc1,14.3
5,COc1ccc(C(=O)N/C(=C\c2ccco2)C(=O)NCCCn2ccnc2)cc1,-19.7
6,CCOC(=O)Cn1c2c(c(=N)c3ccccc31)CCC2.Cl,4.06
7,N=c1c(S(=O)(=O)c2ccc(Cl)cc2)cc2c(=O)n3ccccc3nc2n1CCN1CCOCC1,-46.4
8,COc1ccc(NC(=O)C(c2ccccc2)N(C)C(=O)c2cnccn2)cc1 (stereo not shown),1.47
9,Oc1oc(-c2ccccc2)nc1/C=N/c1nccs1,13.1
10,CC1CCN(CCOc2cc(Cl)ccc2Cl)CC1,-33.8
11,CCc1ccc(NC(=O)Cc2ccc(-n3cccc3)cc2)cc1,0.973
12,O=C(COc1ccc(Cl)cc1)N1CCCC1,-7.47
13,O=C(O)c1ccc(-[n+]2c(-c3ccccc3)cc(-c3ccccc3)cc2-c2ccccc2)cc1.[O-][Cl+3]([O-])([O-])[O-],14.8
14,Cc1nn(-c2ccccc2)c(C)c1C(=O)NCc1ccc(F)cc1,-53.2
15,COCc1ccc(C(=O)N2CCCC(N3CCN(c4ccc(F)cc4)CC3)C2)o1 (stereo not shown),-47.3
16,Cl.O=C(Cc1ccccc1)OCCN1CCOCC1,20.4
17,O=S(=O)(c1ccc(F)cc1)N1CCN(CCc2ccccc2)CC1,-8.48
18,COCCCNCC(O)COc1ccccc1F (stereo not shown),5.58
19,Cc1cccc(Cn2ccc(NC(=O)c3ccc4c(c3)OCO4)n2)c1,-34.3
20,CCOc1cccc(OCCCOc2cccc3cccnc23)c1,-8.52
21,Cc1ncc(CN2CCN(Cc3ccc(F)cc3)C(CCO)C2)s1 (stereo not shown),9.56
22,CSc1ccc(CN2CCN(S(=O)(=O)Cc3ccccc3)CC2)cc1,1.28
23,CCOC(=O)c1ccc(CN2Cc3ccccc3C2=O)cc1,2.17
24,O=C(NCCCC1CCCC1)C1CCC(=O)N(Cc2cccc(F)c2)C1 (stereo not shown),-15.2
25,O=C(c1cc(-c2cccnc2)nc2ccccc12)N1CCN(S(=O)(=O)c2cccs2)CC1,-64.3
26,Cc1cc(C)n2c(Br)c(CSc3nc4ccccc4o3)nc2n1,-63.9
27,CN1CCN(C(c2ccccc2)c2ccccc2)CC1.Cl,-12.1
28,CN(CC(=O)NCCC1=CCCCC1)S(=O)(=O)c1ccc2c(c1)c(=O)n(C)c(=O)n2C,-64.9

row,Structure (SMILES),"hERG current change (%, negative = inhibition) at 10uM [%]"
1,COc1cccc(/C=N/Nc2ncc(C(F)(F)F)cc2Cl)c1O,36.1
2,O=C(CCOc1ccccc1)Nc1ccnn1C1CCN(Cc2ccc(F)cc2)CC1,-59.1
3,Cc1nnc(C)n1N,12.1
4,COc1ccccc1C(CNC(=O)CNC(=O)c1ccc(Cl)c(Cl)c1)N1CCCC1 (stereo not shown),-32.9
5,COC(=O)c1ccc(CSc2ccc3nnc(-c4ccc(F)cc4)n3n2)o1,-29.1
6,CC(=O)C1=C(C)NC(SCC(=O)c2ccc(Cl)c(Cl)c2)=C(C#N)C1c1ccco1 (stereo not shown),5.27
7,O=C1c2ccccc2C(=O)N1Cc1ccccc1F,13
8,Br.Cc1ccc(S(=O)(=O)CCSC(=N)N)cc1,13.1
9,O=C(Nc1nnc(SCc2ccc(F)cc2)s1)C1Cc2ccccc2CN1C(=O)c1ccco1 (stereo not shown),-6.55
10,CCN(Cc1ccccc1OC)CC1CCCN(CCc2cccc(OC)c2)C1 (stereo not shown),-43.6
11,COc1ccc(C(=O)Nc2ccc(NC(C)=O)cc2)cc1S(=O)(=O)N1CCCCC1C (stereo not shown),1.47
12,COc1ccc(-n2cc(CNCCc3nc(C)cc(C)n3)c(-c3ccccc3Cl)n2)cc1,-62.6
13,Cc1cccc(C(=O)N(CCc2ccccc2)Cc2ccccc2)c1[N+](=O)[O-],4.17
14,Cc1ccc(C(=O)N(C)CC(=O)Nc2cccc(C)c2C)o1,9.83
15,CCOc1ccc(C(=O)CCC(=O)N(CC)CC(=O)Nc2c(F)cccc2F)cc1,-25.6
16,CSCCC1NC(=O)N(CC(=O)Nc2c(Cl)cc(Cl)cc2Cl)C1=O (stereo not shown),-2.68
17,COc1ccc2ccccc2c1CNc1nnnn1C,17.9
18,CN1CCN(c2ccc([N+](=O)[O-])cc2NC(=O)c2cccs2)CC1,-55.2
19,Cc1ccc(C(=O)C2CCN(CC(=O)Nc3ccc4c(c3)OCCO4)CC2)cc1,-2.3
20,N#Cc1cccc(C(=O)N(CCc2ccccc2)Cc2cccs2)c1,-53.3
21,Cc1ccc2nc(CSc3nnc(Nc4ccccc4C)s3)cc(=O)n2c1,-43
22,CCOC(=O)C1CCN(C(=O)Cn2nc(C)n3nc(-c4ccc(CC)cc4)cc3c2=O)CC1,5.33
23,O=C(c1ccc2c(c1)OCO2)C1CCCN(Cc2ccc(F)c(F)c2)C1 (stereo not shown),-65.4
24,COc1ccc(CCN(C)C(=O)c2cc(-c3ccc(C)cc3)nc3ccccc23)cc1OC,-26.7
25,CC(C(=O)Nc1ccccc1-c1ccccc1)N1CCN(Cc2ccccc2)CC1 (stereo not shown),-72.2
26,O=C(c1ccc(-c2ccccc2)c(F)c1)C1CCCN(CCO)C1 (stereo not shown),-44.8
27,CN(CC(=O)Nc1ccc(F)c(F)c1F)C(=O)c1ccc(-n2cncn2)cc1,-63.8
